# Measured values as given in ChEMBL document CHEMBL3988442, “University of Dundee, Small-Polar-MMV Screening Library” (2021).
# Among all 48,000 compounds or so, about 13,000 (27%) showed an effect of 50% or more. This is one part of the list.
# System: Wolbachia pipientis
# Test: Anti-Wolbachia Cell-Based Screen
# Type: functional
# Design: scale not given: in the data most compounds retested in dose-response had high values
# Conditions: 5 µM
row,SMILES,Percent Effect
1,CO[C@@H]1CCC[C@@H](N(C)C(=O)c2cn3cc(C)ccc3n2)[C@H]1O,110.8%
2,CN(C)Cc1ccnc(C2CCCN2Cc2ccc(F)cn2)n1 (configuration not stated),110.9%
3,COc1ccccc1OCc1cc(C(=O)N2C[C@H](O)[C@@H](N(C)C)C2)n[nH]1,14.49%
4,CCC(C)(C)NCc1nc(C(C)(C)NC(=O)OC(C)(C)C)no1,2.253%
5,Cc1cccc(CNc2cncc(-n3cccn3)n2)c1,4.61%
6,COc1cccc(-c2nc(CNCc3cccnc3)cs2)c1,6.915%
7,c1ccc(CN2C[C@@H]3CC[C@H](C2)N(Cc2nnc(C4CC4)o2)C3)cc1,-6.562%
8,COCC(=O)N1CCC2(CC1)CC(=O)N(Cc1ccc(Cl)cc1)C2,-7.837%
9,CCN1CCN(C(=O)c2ccn(C)c(=O)c2)CC1,15.1%
10,O=C(O)C(F)(F)F.O=C(c1cccnc1)N1CCCC2(CCN(c3ccsc3)C2=O)C1 (configuration not stated),9.95%
11,Cl.Cl.c1ccc(NCc2cn3c(n2)CNCC3)nc1,6.135%
12,CC(CC(=O)N1CCC(c2nnc3n2CCC3)CC1)n1cccc1 (configuration not stated),-3.041%
13,COc1ncnc2c1CCN(c1cc(C(F)(F)F)ncn1)CC2,-19.6%
14,Cc1ccc(CNC[C@H]2Cn3cc(-c4ccccc4)nc3CO2)cc1,-14.25%
15,CC(C)n1cnc(-c2nc(C(=O)N3CCCC3)c3ccccn23)c1,-0.8191%
16,O=C(c1ccc(Cl)cc1)N1CCn2c(nn(-c3cccc(Cl)c3)c2=O)C1,114.6%
17,CCc1cnc(N)nc1NCCN1CCCCC1,1.893%
18,COc1cccc(N2CCN(Cc3ccc4occc4c3)CC2=O)c1,113.8%
19,O=C(O)C(F)(F)F.O=C(O)C(F)(F)F.c1csc(CN2CCC3(COCCN(CC4CC4)C3)C2)n1 (configuration not stated),26.97%
20,O=C(N1CCCC1)N1CCC(Nc2ccncn2)CC1,4.287%
21,Cc1c(C)n(CC(O)CN2CCN(CCO)CC2)c2c(Cl)cccc12.Cl (configuration not stated),3.197%
22,Cc1cc(C)n(CC(=O)Nc2cc(-c3ccncc3)[nH]n2)n1,0.2765%

row,SMILES,Percent Effect
1,Cc1noc(CCCC(=O)N2CCNC(=O)C2)n1,-6.568%
2,CCCN1CCCn2nc(CNC(=O)CN(C)C3CCCC3)cc2C1,-1.804%
3,Cc1cc(NC(=O)CN(CC(C)O)c2ccccc2)on1 (configuration not stated),-1.303%
4,C1CCc2nnc(CNc3nc(C4CC4)nc4c3CCNCC4)n2CC1,99.26%
5,CCC(=O)N1CCC(n2cc(C(C)(C)O)nn2)CC1,-6.105%
6,O=C1N(Cc2ccc(F)c(F)c2)CCCC12CCN(C1CCSCC1)C2 (configuration not stated),-6.504%
7,CSC1=Nc2c(cnn2-c2ccccc2)C2=NCCCN12,110.4%
8,Fc1cnc(N2CCCn3cnc(COc4cccnc4)c3C2)nc1.O=C(O)C(F)(F)F,88.73%
9,CCN(Cc1ccncc1)Cc1c[nH]nc1-c1ccc(F)cc1,-6.114%
10,CCn1nc(C)c(CCNC(=O)c2coc(CN3CCOCC3)c2)c1C,-5.303%
11,CCN(C)C[C@@H]1CN(S(=O)(=O)c2ccc(C#N)cc2)C[C@@H]1CO,-9.397%
12,CCS(=O)(=O)N1CCCC2(CCCN2C(=O)c2cscn2)C1 (configuration not stated),-8.968%
13,CN(C)CCN1CCCC12CCN(C(=O)c1ccco1)CC2.O=C(O)C(F)(F)F.O=C(O)C(F)(F)F,96.22%
14,CCOc1ccccc1CN(CC)Cc1ccc(S(=O)(=O)NC)cc1,14.99%
15,O=C(NC1=NCCS1)C1CSCN1C(=O)C1CCCC1 (configuration not stated),-6.178%
16,Cc1ccc(NC(=O)c2ccc(N3CCCCC3)nn2)c(Cl)c1,-6.125%
17,O=C(O)C(F)(F)F.c1cnc(N2CCO[C@H]3[C@H](OCC4CCOCC4)CC[C@@H]32)nc1,109.2%
18,Cn1ccnc1CN1CCC2(CC(=O)N(c3ccc4c(c3)OCO4)C2)C1.O=C(O)C(F)(F)F (configuration not stated),-22.94%
19,O=C(Nc1ccc(-c2ccccc2)cn1)C1CCCN1C(=O)C1CC1 (configuration not stated),-4.535%
20,COCCc1noc(-c2ccc(N[C@H]3CCCCNC3=O)nc2)n1,-20.61%
21,CC(C)c1ncc(-c2cc(C3CCC3)nc(N)c2C#N)cn1,96.4%
22,CC(=O)N(Cc1ccoc1)C1CCCCC1,5.985%

row,SMILES,Percent Effect
1,Cn1ccc(CN2CCC(NC(=O)NC3CCCCC3)CC2)cc1=O,-14.97%
2,O=S(=O)(C1CC1)N1CCCn2nnc(Cn3cccc3)c2C1,109%
3,COc1cccc2c1OCC(CNC(=O)Cc1cnccn1)C2 (configuration not stated),-6.368%
4,CSC(C)C(=O)N1CCCN(Cc2cscn2)CC1 (configuration not stated),-14.88%
5,O=C(NCCCc1ccncc1)C1CCCN(Cc2ccco2)C1 (configuration not stated),21.32%
6,CC(C)n1cnc2c1C(C(=O)N1CCCC1)N(CC1CC1)CC2.O=C(O)C(F)(F)F (configuration not stated),12.69%
7,Cc1cnn(C2CCCN(C(=O)Cc3cn4ccccc4n3)C2)c1 (configuration not stated),14.59%
8,CCOC(=O)c1coc(N2CCN(Cc3cccc(OC)c3)C(=O)C2)n1,-20.43%
9,CN(C)CCN1CCOCC2(CCCN(C(=O)c3cccc(O)c3)C2)C1 (configuration not stated),-3.261%
10,Cc1cc(N2CCOC(CN)C2)nc(-c2ccccc2)n1 (configuration not stated),6.388%
11,Cc1ncsc1C(=O)NCCN1CCCCCC1=O,95.46%
12,CCc1nccn1C1CCCN(C(=O)Cc2n[nH]c3ccccc23)C1 (configuration not stated),-2.139%
13,CC(C)c1ocnc1C(=O)NC(c1nnc2n1CCNCC2)C(C)C (configuration not stated),15.04%
14,O=C(c1ccncc1)N1CCC2(CC1)CC(Oc1cccnc1)CO2 (configuration not stated),-1.534%
15,CCOCCN1CCN(CC2(O)CCCCC2)CC1,-2.649%
16,CCc1ccc(C(=O)N2CCC(O)(CN3CCOCC3)C(C)(C)C2)[nH]1 (configuration not stated),-6.859%
17,CCC(CO)n1cnc2scc(C)c2c1=O (configuration not stated),100.6%
18,Cc1oncc1C(=O)N[C@@H]1CN(Cc2ccoc2)C[C@@H]2CCCO[C@@H]21.O=C(O)C(F)(F)F,105.5%
19,CN(C)Cc1noc2c1CN(Cc1ccsc1)CC2.O=C(O)C(F)(F)F.O=C(O)C(F)(F)F,-7.7%
20,CC(C)CC(NC(=O)c1ccco1)c1nnc2ccccn12 (configuration not stated),109.4%
21,Cn1c(=O)[nH]c(=O)n2c(CC(=O)Nc3c(Cl)cccc3Cl)cnc12,100.8%
22,NC(=O)CN(C(=O)c1cccc(C(F)(F)F)c1)C1CCCC1,-15.86%

row,SMILES,Percent Effect
1,O=C(N1CCCC1)N1C[C@H]2CC[C@@]3(N=C(c4ccccc4)NC3=O)[C@H]2C1,-1.269%
2,Cc1nc(NC(=O)C(C)S(C)(=O)=O)sc1Cc1ccc(F)cc1 (configuration not stated),3.284%
3,O=C1CSc2ccc(C(=O)N3CCCC(n4cccn4)C3)cc2N1 (configuration not stated),11.58%
4,CCn1ccnc1CN(C)c1cc(OC)ncn1,2.5%
5,Cc1nn(CC(=O)N2CCN(Cc3cnn(C)c3C)CC2)cc1Cl,97.92%
6,CN(C)CC1CCCCN1C(=O)c1ccc(N2CCOCC2)cc1 (configuration not stated),108.2%
7,O=C(Cc1cc(-c2ccc3c(c2)OCCO3)on1)NCc1ccccn1,5.76%
8,CCCC(C#N)NC(=O)Cc1csc(CC)n1 (configuration not stated),-2.381%
9,Cc1ccc([C@]2(O)CC[C@H]3CN(Cc4cc(C)c(O)c(C)c4)C[C@H]32)nc1.O=C(O)CC(O)(CC(=O)O)C(=O)O,-15.37%
10,CC(C)(C)c1ncc(CNc2ccccc2Cn2cncn2)s1,1.316%
11,CCOc1ncccc1Cn1cc(-c2nccn2C)nn1,-13.21%
12,COc1ccc2[nH]cc(C(=O)N3C[C@@H](O)[C@H](N4CCOCC4)C3)c2c1,129.4%
13,CC(C)COC(C)C(=O)N1CCC(C)CC1 (configuration not stated),-15.15%
14,CN(CCNC(=O)NCc1ccncc1)C1CCCC1,0.2327%
15,NC(=O)CN(C(=O)Cc1ccc(C(F)(F)F)cc1)C1CCCC1,1.7%
16,Cc1cnn(CC2CCCN2C(=O)c2cnc3n[nH]c(C)c3c2)c1 (configuration not stated),1.676%
17,CCc1c(C(=O)N2CCN(c3cnccn3)CC2)cnn1C(C)(C)C,78.79%
18,COc1cccc(S(=O)(=O)N2CCC(O)(CN(C)C)C2)c1 (configuration not stated),-4.6%
19,Cc1ccc2c(n1)N(CCn1cccn1)CCN(S(C)(=O)=O)C2.O=C(O)C(F)(F)F,91.26%
20,CC(=O)NC1CCN(C(=O)Nc2ccc(SC(F)F)cc2)CC1,1.325%
21,CC(c1ccncn1)N(C)S(=O)(=O)NCc1ccccc1 (configuration not stated),110.9%
22,Cc1nc(NCc2nncn2C2CC2)c2c(CC(C)C)csc2n1,109.7%

row,SMILES,Percent Effect
1,Cc1cc(C)n(-c2ccc(N3CCC(O)CC3)nc2)n1,-17.54%
2,CC(C)c1nccc(CN(C)Cc2cnn(-c3ccccc3)c2)n1,112.3%
3,O[C@@H]1C[C@H]2CN(Cc3ccccc3)[C@H](Cc3ccccc3)CN2C1,111.3%
4,CN(C)[C@@H]1CCN(C(=O)c2ccco2)[C@H]1Cc1cnn(C)c1.O=C(O)C(F)(F)F,-8.002%
5,Cc1nc(C)c(S(=O)(=O)NC(=O)c2ccoc2)s1,99%
6,Fc1ccccc1C(CNc1ccncn1)N1CCCC1 (configuration not stated),123.2%
7,COc1ccc(C2(c3nc(-c4cnn(C)c4)no3)CCOCC2)cc1,-8.889%
8,N#CCCN(CC1CCOC1)Cn1ccc(-c2ccccc2)n1 (configuration not stated),-2.845%
9,CC(=O)N1CCOC(c2cncc(CCC(=O)N(C)C)n2)C1 (configuration not stated),131.5%
10,COc1ccnc(N(C)Cc2ccco2)n1,6.13%
11,O=C(O)C(F)(F)F.c1ccc2c(c1)N(CC1CCOC1)CC21CCN(c2cnccn2)CC1 (configuration not stated),103.7%
12,O=C(CS(=O)(=O)C1CCCC1)NC(c1ccc(F)cc1)C1CC1 (configuration not stated),106.7%
13,CCSCCC(C)N(C)C(=O)c1ccc(C)o1 (configuration not stated),3.019%
14,Cc1cc(F)ccc1CNCCn1cccn1,-2.042%
15,COc1ccccc1CCc1nc(CC2CCN(C)CC2)no1,0.6251%
16,Cc1cc2nc(CO[C@H]3CN(C4CCCCC4)C[C@H]3F)[nH]c2cc1C,9.281%
17,CCCc1cc(C(=O)N(C)Cc2ccc(OC)c3ncccc23)n(C)n1,-87.89%
18,NC(=O)c1nc2c(s1)CCN(Cc1ccccc1)CC2.O=C(O)C(F)(F)F,-10.1%
19,O=C(NCC1CC1)c1cc(Br)cnc1N1CCCCC1,74.44%
